An excerpt weighted towards active compounds, which were near 3.1% of everything screened.
TrxR1 substrate = rat thioredoxin reductase 1 substrate activity | purified TrxR1 substrate turnover, NADPH consumption readout | actives 0.01% (n = 390,000) | O89049 | AID 588456 | Potency, µM (titrated, usually from 114 µM), for the others: top-dose activity change, negative = substrate turnover; further: on the % scale 0 is the no-effect control and ±100 the full control effect; nearly all actives have a fitted effect of over 50% in size
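Rat TrxR1, dispensed at 90 nM, was prereduced with 400 uM NADPH (final) for 5 min at ~22 deg C, then incubated with compound 15 min before 400 uM selenite. A first-read NADPH fluorescence drop versus no-compound background flagged substrates.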
TrxR1 inh = rat TrxR1 inhibition; Potency, µM (titrated, usually from 114 µM), for the others: top-dose activity change, negative = inhibition, usual class: inhibitors; AID 588453; actives 1% (n = 390,000); recombinant rTrxR1, NADPH fluorescence consumption, selenite substrate; O89049; further: on the % scale 0 is the no-effect control and ±100 the full control effect; nearly all actives have a fitted effect of over 65% in size
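Rat TrxR1 (90 nM in the dispensed reagent) was pre-reduced with 400 uM NADPH for 5 min at room temperature, then incubated with compound for 15 min. After 400 uM selenite was added, NADPH fluorescence (Ex 340/Em 450 nm) was followed for 8 min.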
A549 viability = counter-screen for Nrf2 inhibitors: cytotoxicity in A549 cells | A549 ARE-Fluc cells, CellTiter-Fluor viability, 18-24 h | Potency, µM (series often up to 46 µM), without a hit: at the highest dose activity change, negative = cytotoxicity, most hits filed as inhibitors | actives 0.16% (n = 390,000); further: on the % scale 0 is the no-effect control and ±100 the full control effect
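Cytotoxicity counterscreen: CellTiter-Fluor fluorescence was measured in A549 ARE_Fluc cells after 18-24 h of compound exposure in a concentration series. The subsequent BugLite luminescent read reports ARE-luciferase activity.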
Nrf2 inh = inhibitors of Nrf2 signaling | A549 ARE-Fluc reporter, luciferase luminescence, 18-24 h | Potency, µM (highest dose often 46 µM), for the others: at the top dose activity change, negative = inhibition, usual class: inhibitors | actives 2.1% (n = 360,000) | AID 504444; further: on the % scale 0 is the no-effect control and ±100 the full control effect; nearly all actives have a fitted effect of over 60% in size
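A549 ARE_Fluc cells, 5000/well, 5% FBS OPTI-MEM; compounds in dose-response, 18-24 h at 37 °C/5% CO2; CellTiter-Fluor viability read (Ex 405/Em 525), then BugLite luciferase luminescence = Nrf2 activity.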
Mito fusion yeast = blocks mitochondrial division or promotes mitochondrial fusion | S. cerevisiae fusion-defective mutant growth rescue, CellTiterGlo 48 h | Potency, µM (titrated, usually from 46.1 µM), without a hit: at the top dose growth rescue (activation), actives largely listed as activators | actives 0.23% (n = 320,000); further: % of control where 0% means no effect; nearly all actives have a fitted effect of over 45% in size
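Compounds are tested for their ability to restore growth of mitochondrial fusion-defective yeast strains at non-permissive 37C in YPEG medium over 48 hours. Viability is quantified by luciferase luminescence.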
mIDH1 inhibitor = human IDH1 R132H inhibition | O75874 | IDH1-R132H enzyme, NADPH consumption, diaphorase/resazurin fluorescence | actives 0.093% (n = 390,000) | Potency, µM (titrated, usually from 76.6 µM), without a hit: at the top dose activity change, negative = inhibition, actives largely listed as inhibitors; further: on the % scale 0 is the no-effect control and ±100 the full control effect; nearly all actives have a fitted effect of over 65% in size
Target sequence (O75874 whole entry R132H, stated change not applied): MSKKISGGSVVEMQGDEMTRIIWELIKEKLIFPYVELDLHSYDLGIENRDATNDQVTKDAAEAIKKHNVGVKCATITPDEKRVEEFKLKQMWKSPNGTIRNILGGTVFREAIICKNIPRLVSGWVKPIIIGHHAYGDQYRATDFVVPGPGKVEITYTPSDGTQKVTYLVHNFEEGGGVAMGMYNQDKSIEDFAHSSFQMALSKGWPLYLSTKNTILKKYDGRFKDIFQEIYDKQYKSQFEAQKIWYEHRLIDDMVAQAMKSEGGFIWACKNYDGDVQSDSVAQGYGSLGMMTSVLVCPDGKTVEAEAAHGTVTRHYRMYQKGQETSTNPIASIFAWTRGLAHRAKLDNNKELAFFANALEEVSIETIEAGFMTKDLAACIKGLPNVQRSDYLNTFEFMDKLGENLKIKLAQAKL
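IDH1-R132H (0.5 ug/mL dispensed) in pH 7.5 Tris buffer was preincubated 30 min with compound, then given a substrate mix of 0.016 mM NADPH and 2 mM alpha-KG for 80 min at room temperature; remaining NADPH was read by diaphorase/resazurin fluorescence.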
An asterisk follows results filed as active; [ ] = another dose, or the depositor's remark. The call rests on the fitted dose curve; in most records, active means well fitted curve in the direction sought with a large enough effect; inconclusive means small, poorly fitted or top-dose-only effect, or another doubt; inactive means no such curve, though single readings can be large; an effect the other way counts as inactive or inconclusive. Potency means the concentration at half of the fitted maximal effect.

What do the screens show for `COc1ccc(OC)c(-c2cc(C3CCN(c4ncccc4[N+](=O)[O-])CC3)[nH]n2)c1`?
TrxR1 substrate: -3.5%; TrxR1 inh: 9.6%; A549 viability: inconclusive; Nrf2 inh: inconclusive; Mito fusion yeast: 17.7%; mIDH1 inhibitor: 8.9%

Results for Cc1ccc(NS(=O)(=O)c2cc3c(cc2C)OCC(=O)N3)cc1C ?
A549 viability: 2.5%; Nrf2 inh: -14.5%

How did CS(=O)(=O)/C=C/c1nc(Nc2cc(F)cc(F)c2)c2ncn(CC(F)F)c2n1 do in these assays?
A549 viability: -0.7%; Nrf2 inh: 7.2%

What do the screens show for `O=C(NCCCc1nc2ccccc2n1CCOc1ccccc1)C1CCCCC1`?
TrxR1 substrate: 14.2%[0.0914 µM]; TrxR1 inh: 32.2%[0.0914 µM]; A549 viability: -1.4%; Nrf2 inh: -3.5%

Results for CN(C)S(=O)(=O)c1cccc(NC(=O)CSc2nncn2C)c1 ?
TrxR1 substrate: 3.4%; TrxR1 inh: 3.1%; A549 viability: -5.6%; Nrf2 inh: 8.2%; Mito fusion yeast: -4.2%; mIDH1 inhibitor: 1.0%

Results for Cc1cccc(C)c1NC(=S)NC(=O)CCc1ccccc1 ?
TrxR1 substrate: -2.0%[57.1 µM]; TrxR1 inh: 3.55µM*; A549 viability: -22.3%; Nrf2 inh: inconclusive; Mito fusion yeast: -1.1%; mIDH1 inhibitor: -4.0%

How did Cc1c(C(=O)NCc2ccccc2)oc2ccc(S(=O)(=O)N3CCC4(CC3)OCCO4)cc12 do in these assays?
TrxR1 substrate: 2.4%; TrxR1 inh: 15.6%; A549 viability: 0.8%; Nrf2 inh: 20.6µM*; Mito fusion yeast: 7.0%; mIDH1 inhibitor: -3.1%

Results for CCN(CC)c1cc2c(cc1F)c(=O)c(S(=O)(=O)c1ccc(C)cc1)cn2Cc1ccc(F)cc1 ?
TrxR1 substrate: 52.0%; TrxR1 inh: 29.1%; A549 viability: 0.8%; Nrf2 inh: 2.4%; mIDH1 inhibitor: 0.0%

Results for COc1ccc(NC(=O)CSc2nc(-c3ccc(F)cc3)[nH]c2-c2ccc(C)cc2)cc1OC ?
TrxR1 substrate: 1.5%; TrxR1 inh: 2.4%; A549 viability: inconclusive; Nrf2 inh: inconclusive; mIDH1 inhibitor: 11.7%

Results for O=C(O)c1ccccc1SC1CC(=O)N(C2CCCCC2)C1=O (stereo not drawn) ?
TrxR1 substrate: 2.7%; TrxR1 inh: 79.4µM*; A549 viability: -1.3%; Nrf2 inh: -5.7%; Mito fusion yeast: -0.4%; mIDH1 inhibitor: -5.7%

How did CNC(=O)CSc1nnnn1-c1cc(C)ccc1C do in these assays?
TrxR1 substrate: -1.6%; TrxR1 inh: 10.6%; A549 viability: -0.2%; Nrf2 inh: -4.9%; Mito fusion yeast: -0.8%; mIDH1 inhibitor: 10.0%

Results for CN(CC(=O)Nc1cccc(S(=O)(=O)N2CCCC2)c1)CC(=O)Nc1ccc(Cl)c(C(F)(F)F)c1 ?
TrxR1 substrate: -8.6%[57.1 µM]; TrxR1 inh: 28.7%; A549 viability: inconclusive; Nrf2 inh: 25.9µM*; Mito fusion yeast: -20.8%; mIDH1 inhibitor: -4.3%

Results for CCn1nc(C)cc1C(=O)NC1CCCc2c1cnn2-c1ccc(C)c(C)c1 (stereo not drawn) ?
TrxR1 substrate: -7.7%; TrxR1 inh: -9.8%; A549 viability: -13.3%; Nrf2 inh: 11.6µM*; Mito fusion yeast: -2.6%; mIDH1 inhibitor: 8.4%

What do the screens show for `Nc1[nH]c(=S)[nH]c(=O)c1N`?
TrxR1 substrate: 17.6%; TrxR1 inh: -0.1%

Results for O=C(c1ccco1)N1CCN(C(=O)c2ccc(-c3ccc([N+](=O)[O-])cc3)o2)CC1 ?
TrxR1 substrate: -12.4%; TrxR1 inh: 7.08µM*; A549 viability: 2.7%; Nrf2 inh: -0.8%; mIDH1 inhibitor: 8.0%

Results for Nc1ccc(N2CCN(c3ccc(F)cc3)CC2)cc1 ?
TrxR1 substrate: -2.7%[57.1 µM]; TrxR1 inh: 4.1%[57.1 µM]; A549 viability: -18.8%; Nrf2 inh: -29.3%; Mito fusion yeast: -3.1%; mIDH1 inhibitor: -5.4%

How did CCCNC(=O)c1nnsc1S(=O)c1ccc(Cl)cc1 (stereo not drawn) do in these assays?
TrxR1 substrate: 6.5%[57.1 µM]; TrxR1 inh: 0.562µM*; A549 viability: -0.6%; Nrf2 inh: -3.2%; Mito fusion yeast: -1.6%; mIDH1 inhibitor: 9.8%

Results for Nc1nnc(SCC(=O)OCC(=O)c2ccccc2)s1 ?
TrxR1 substrate: 2.6%; TrxR1 inh: 6.9%; A549 viability: -6.7%; Nrf2 inh: 8.1%; Mito fusion yeast: 31.6µM*; mIDH1 inhibitor: -1.8%

How did COc1cc(CNc2cccc(F)c2)cc(Br)c1O do in these assays?
TrxR1 substrate: -1.1%[57.1 µM]; TrxR1 inh: 12.6µM*; A549 viability: 8.8%; Nrf2 inh: -6.6%; Mito fusion yeast: 0.6%; mIDH1 inhibitor: -2.3%

What do the screens show for `COc1ccccc1N(C)S(=O)(=O)c1ccc(C(=O)NCC(C)C)cc1`?
TrxR1 substrate: 0.1%; TrxR1 inh: -2.1%; A549 viability: -6.5%; Nrf2 inh: inconclusive; Mito fusion yeast: 3.5%; mIDH1 inhibitor: 3.4%

Results for COC(=O)c1ccccc1NC(=S)NC(=O)c1ccc2c(c1)OCO2 ?
TrxR1 substrate: 2.0%; TrxR1 inh: 8.91µM*; A549 viability: 0.7%; Nrf2 inh: -25.3%; Mito fusion yeast: 1.2%; mIDH1 inhibitor: 1.2%

How did O=C(COc1ccc(C(=S)N2CCCC2)cc1)Nc1ccccc1C(F)(F)F do in these assays?
TrxR1 substrate: 0.9%[57.1 µM]; TrxR1 inh: 1.2%[57.1 µM]; A549 viability: inconclusive; Nrf2 inh: 23.1µM*; Mito fusion yeast: 1.9%; mIDH1 inhibitor: 2.0%

Results for CCCCCN1C=CC(=C2C(=O)c3ccccc3C2=O)C=C1 ?
TrxR1 substrate: -5.4%[57.1 µM]; TrxR1 inh: -1.3%[57.1 µM]; A549 viability: -16.4%; Nrf2 inh: 9.2µM*; Mito fusion yeast: -2.1%; mIDH1 inhibitor: -6.0%

How did CCOc1cc(/C=N\NC(=O)c2ccc(NC(=O)C(C)(C)C)cc2)ccc1OC(=O)c1ccc(C)cc1 do in these assays?
TrxR1 substrate: -8.7%; TrxR1 inh: 15.7%[57.1 µM]; A549 viability: -7.2%; Nrf2 inh: 10.3µM*; Mito fusion yeast: 0.8%; mIDH1 inhibitor: 2.6%

How did CC(=O)Nc1ccc(NC(=O)/C=C/c2ccc3c(c2)OCO3)cc1 do in these assays?
TrxR1 substrate: 12.5%[57.1 µM]; TrxR1 inh: 9.3%[57.1 µM]; A549 viability: -0.1%; Nrf2 inh: 13.6%; Mito fusion yeast: -3.7%; mIDH1 inhibitor: 1.4%

Results for Cc1ccc(CNC(=O)C2CCCN(Cc3nc(-c4cccc(C)c4)oc3C)C2)cc1 (stereo not drawn) ?
TrxR1 substrate: -20.1%; TrxR1 inh: -27.1%; A549 viability: -3.1%; Nrf2 inh: inconclusive; mIDH1 inhibitor: 32.3%

High-throughput results as filed in PubChem BioAssay.
